{"source": "PubChem BioAssay (NCATS)", "note": "Inconclusive results are not listed. A number with no mark means an inactive call. Active and inactive are the calls of the source. The call rests on the fitted dose curve; in most records, active means well fitted cell-killing curve with a large enough effect; inconclusive means small, poorly fitted or top-dose-only effect; inactive means no such curve, though single readings can be large or run the other way. Potency means the concentration at half of the fitted maximal effect.", "data": [{"assay": "qHTS of pediatric cancer cell lines to identify multiple opportunities for drug repurposing: Confirmatory screen for SK-N-MC cells (AID 1347111);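 further: cells exposed to compound for 48 h before the readout; nearly all actives have a fitted effect of over 70% in size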", "details": "SK-N-MC cell viability; series mostly up to 45.9 µM; activity change, negative = cytotoxic: at the top concentration", "from_the_text": "Drug repurposing or repositioning has been offered as a strategy for drug development in oncology programs. This approach has special potential for childhood cancers and other rare or orphan diseases, where the expected return on new drug development has been a disincentive to pharmaceuticals.\nIn this project we exploit the poly-pharmacology of drugs to discover new indications via phenotypic screening of a panel of 19 well-characterized cell lines derived from solid tumors seen in children and adolescents. The goal is to identify approved drugs with previously unrecognized anticancer properties that has the potential to reveal new mechanisms and biological processes involved in carcinogenesis or drug resistance. We employed a titration-based paradigm (quantitative high-throughput screening or qHTS), where all compounds were tested at multiple concentrations for their effect on cell viability. Concentration-response curves (CRCs) were derived directly from the primary screen, and both potency and efficacy values were used to identify compounds with robust bioactivity profiles. We screened the NIH Chemical Genomics Center (NCGC) Pharmaceutical Collection (NPC) and Mechanism Interrogation Plate (MIPE) small molecule collections of approved and investigational compounds against these cell lines; and measured metabolically active cells after 48 hours of compound treatment as a proxy for cell viability.\nAssay Submitter: Nathalia J. Martinez, National Center for Advancing Translational Sciences, National Institutes of Health, Rockville, MD, USA; email: natalia.martinez@nih.gov\n[1] Shen, M et al. Quantitative high-throughput phenotypic screening of pediatric cancer cell lines identifies multiple opportunities for drug repurposing. Oncotarget 2017 Dec 19;9(4):4758-4772. PMID 29435139.\nThe cells were obtained from University of North Carolina (UNC), Pediatric Preclinical Testing Program (PPT), and Coriell Institute (CI).\nqHTS cell viability assay:\nCells were assayed in growth media at a density of 500-1,000 cells/well. Five microliters of cells were dispensed into 1,536-well, white, solid-bottom, TC-treated plates (Greiner Bio One) using a multidrop dispenser and incubated at 37 degrees C, 5% CO2, under a humidified atmosphere for 5 hours. Twenty-three nanoliters of compounds and controls (neutral control DMSO or positive control bortezomib at final concentration of 2.3 µM) were subsequently transferred by Kalypsys pintool. For primary screens, the MIPE collection was tested at 11-point dilutions (final concentrations range from 0.78 nM to 46 µM) and the NPC collection at 8-point dilutions (final concentrations range from 0.59nM to 46 µM). Compounds tested in follow-up screens were assayed at 11-point dilutions. Cells were incubated for 48 hours, followed by addition of 3 uL of CellTiter-Glo (Promega). After a 15 min incubation at room temperature, samples were analyzed for luminescence intensity using a ViewLux High-throughput CCD imager equipped with clear filters.", "values": [{"compound": "CC[C@@H]1[C@@H](C)O[C@@](O)([C@@H](C)[C@H](O)[C@H](C)[C@H]2OC(=O)C=CC=C[C@@H](C)[C@@H]([C@@H](C)[C@@H](O)[C@H](C)[C@@]3(O)C[C@H](O[C@H]4C[C@H](O)[C@H](O)[C@H](C)O4)[C@H](CC)[C@@H](C)O3)OC(=O)C=CC=C[C@@H]2C)C[C@H]1O[C@H]1C[C@H](O)[C@H](O)[C@H](C)O1", "activity change, negative = cytotoxic": "4.69%"}, {"compound": "C[C@@H]1CC[C@@]2(OC1)O[C@H]1C[C@H]3[C@@H]4CC=C5C[C@@H](O[C@@H]6O[C@H](CO)[C@@H](O[C@@H]7O[C@@H](C)[C@H](O)[C@@H](O)[C@@H]7O)[C@H](O)[C@@H]6O[C@@H]6O[C@@H](C)[C@H](O)[C@@H](O)[C@@H]6O)CC[C@]5(C)[C@@H]4CC[C@]3(C)[C@@H]1[C@H]2C", "Potency": "2330 nM (active)"}, {"compound": "O=[N+]([O-])c1c(Cl)c(Cl)cc(Cl)c1Cl", "Potency": "38000 nM (active)"}, {"compound": "CC[C@H]1C=CC=CC[C@@H](C)[C@H](O)[C@@](C)(O)C(=O)[C@@H](C)[C@H](O)[C@@H](C)C(=O)[C@@H](C)[C@H](O)[C@@H](C)C=CC(=O)O[C@@H]2[C@@H](C)[C@H](CC1)O[C@]1(CC[C@H](C)[C@H](C[C@@H](C)O)O1)[C@H]2C", "Potency": "233 nM (active)"}, {"compound": "CC(C)(O)C=CC(=O)[C@](C)(O)[C@H]1[C@H](O)C[C@]2(C)[C@@H]3CC=C4[C@@H](C=C(O)C(=O)C4(C)C)[C@]3(C)C(=O)C[C@@]12C", "Potency": "147 nM (active)"}, {"compound": "CC(=Cc1csc(C)n1)[C@@H]1C[C@H]2O[C@]2(C)CCC[C@H](C)[C@@H](O)[C@@H](C)C(=O)C(C)(C)[C@@H](O)CC(=O)O1", "Potency": "5.9 nM (active)"}, {"compound": "CC(C)(C)C(O)C(Oc1ccc(Cl)cc1)n1cncn1", "note": "(centres undefined)", "activity change, negative = cytotoxic": "11.8% [at 95.5 µM]"}, {"compound": "CC(=O)[O][Hg][c]1ccccc1", "Potency": "827 nM (active)"}, {"compound": "Cc1ccccc1-n1c(Cn2cnc3c(N)ncnc32)nc2cccc(C)c2c1=O", "activity change, negative = cytotoxic": "22.7%"}, {"compound": "O=C(Nc1ccncc1)C(=O)c1cn(Cc2ccc(Cl)cc2)c2ccccc12", "Potency": "329 nM (active)"}, {"compound": "CC=C(C)C(=O)O[C@H]1C(C)=C2[C@@H]3OC(=O)[C@@](C)(O)[C@@]3(O)[C@@H](OC(=O)CCC)C[C@](C)(OC(C)=O)[C@@H]2[C@@H]1OC(=O)CCCCCCC", "activity change, negative = cytotoxic": "5.86%"}, {"compound": "O=C(N[C@H]1CN2CCC1CC2)c1ccc(Cl)cc1", "Potency": "1170 nM (active)"}, {"compound": "CC(C)N[C@@H]1CCn2c(=O)[nH]c3cccc(c32)[C@@H]1O", "Potency": "18500 nM (active)"}, {"compound": "O=c1[nH]c2ccc(Cl)cc2c(N[C@@H]2CN3CCC2CC3)c1-c1nc2ccccc2[nH]1", "Potency": "293 nM (active)"}, {"compound": "CC1=C(O)C(=O)C=C2C1=CC=C1[C@@]2(C)CC[C@@]2(C)[C@@H]3C[C@](C)(C(=O)O)CC[C@]3(C)CC[C@]12C", "Potency": "1170 nM (active)"}, {"compound": "C=CCON=C(C[C@H]1O[C@@H]2O[C@]3(C)CC[C@@H]4[C@H](C)CC[C@@H]([C@H]1C)[C@@]24OO3)[C@H]1O[C@@H]2O[C@]3(C)CC[C@H]4[C@H](C)CC[C@@H]([C@@H]1C)[C@@]24OO3", "Potency": "147 nM (active)"}, {"compound": "COc1ccc2c(c1)CN(C)CC2c1ccc(Cl)c(Cl)c1", "note": "(centres undefined)", "Potency": "6570 nM (active)"}, {"compound": "C[C@@H]1O[C@@H](O[C@@H]2C=C3CC[C@@H]4[C@@H](CC[C@]5(C)[C@H](c6ccc(=O)oc6)CC[C@@]45O)[C@@]3(C)CC2)[C@H](O)[C@H](O)[C@H]1O", "Potency": "32.9 nM (active)"}, {"compound": "C[C@H]1CCCC=CC2C[C@H](O)C[C@@H]2[C@H](O)C=CC(=O)O1", "note": "(some centres undefined)", "Potency": "104 nM (active)"}, {"compound": "COc1cc2cc(c1Cl)N(C)C(=O)C[C@H](OC(=O)C(C)C)[C@]1(C)O[C@H]1[C@H](C)[C@@H]1C[C@@](O)(NC(=O)O1)[C@H](OC)C=CC=C(C)C2", "Potency": "1.3 nM (active)"}, {"compound": "Cc1ccccc1-n1c(Cn2ncc3c(N)ncnc32)nc2cccc(C)c2c1=O", "Potency": "1040 nM (active)"}, {"compound": "Cc1[nH]nc2ccc(-c3cncc(OC[C@@H](N)Cc4c[nH]c5ccccc45)c3)cc12", "Potency": "1470 nM (active)"}, {"compound": "O=C(O)CCCOc1ccc(Cl)cc1Cl", "Potency": "43400 nM (active)"}, {"compound": "CCCCCC[C@H]1C(=O)O[C@H](C)[C@H](NC(=O)c2cccc(NC=O)c2O)C(=O)O[C@@H](C)[C@@H]1OC(=O)CC(C)C", "Potency": "46.5 nM (active)"}, {"compound": "CC=C(C)C(=O)N[C@@H](c1ccccc1)[C@@H](O)C(=O)O[C@H]1C[C@@]2(O)[C@@H](OC(=O)c3ccccc3)[C@@H]3[C@]4(OC(C)=O)CO[C@@H]4C[C@H](O)[C@@]3(C)C(=O)[C@H](OC(C)=O)C(=C1C)C2(C)C", "Potency": "36.9 nM (active)"}, {"compound": "CC(=Cc1csc(C)n1)[C@@H]1C[C@H]2O[C@@H]2CCC[C@H](C)[C@@H](O)[C@@H](C)C(=O)C(C)(C)[C@@H](O)CC(=O)O1", "Potency": "20.8 nM (active)"}, {"compound": "CC(C)[C@]12O[C@@H]1[C@@H]1O[C@]13[C@]1(O[C@H]1C[C@@H]1C4=C(CC[C@@]13C)C(=O)OC4)[C@H]2O", "Potency": "46.5 nM (active)"}, {"compound": "CC[C@@]1(O)C(=O)OCc2c1cc1n(c2=O)Cc2cc3ccccc3nc2-1", "Potency": "29.3 nM (active)"}, {"compound": "Cc1c(C(=O)Nc2cccc(C(F)(F)F)c2)cc(-c2ccccc2)n1CCCN1CCOCC1", "Potency": "26900 nM (active)"}]}]}
